From PubChem
Sampled rows, rich in hits. Any-hit rate of the full collection: about 3.5%.
TROY signal inh – TROY signaling inhibition | Q293 LMP1-TROYcd NF-kB luciferase reporter, 4 h | AID 1347056 | inhibition, % at 10 µM | 0.98% of 360,000 active;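 active = compounds whose plate-normalised and pattern-corrected inhibition of the luciferase reporter signal at the single screening dose is 50% or more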
TRAIL sens C8 – caspase-8 TRAIL sensitization; AID 624354; inhibition (viability loss, TRAIL sensitization), % at 10 µM; NB7+C8 cells + TRAIL, ATPlite viability luminescence; 1% of 360,000 active;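 active = compounds causing at least 50% loss of cell viability in the single-dose screen, relative to plate controls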
Platelet DG rel – platelet dense granule release activity; human platelet-rich plasma, SFLLRN dense granule ATP release, luminescence; inhibition, %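 (compounds screened at 7.5 µM in platelet-rich plasma)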; 0.22% of 300,000 active; AID 1663;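 active = mean replicate score, as percent of positive control, at or above 50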
PPC-1+TRAIL kill – PPC-1 cancer cell killing with TRAIL present | PPC-1 cells + TRAIL, ATPLite viability luminescence | cell killing (% activity), % at 4 µM or 5 µM | 0.41% of 220,000 active;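 active = cell killing above 50% in the first pass at 4 µM, then a duplicate retest at 5 µM averaging 50% or more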;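 also: plate controls were cells with TRAIL plus DMSO for no effect and medium-only wells lacking cells for full effect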
TWEAK Fn14 block – TWEAK-Fn14 signaling inhibition. inhibition, % at 10 µM. 2% of 360,000 active. TWEAK-stimulated Fn14 reporter cells, luciferase luminescence, 8 h. AID 1159606; in the data active = inhibition above about 50%
HSP90 refold inh – blocks HSP90-mediated luciferase refolding in reticulocyte lysate. Rabbit reticulocyte lysate, luciferase refolding luminescence, 3 h. inhibition, % at 5.6 µM. 0.91% of 290,000 active. AID 1789;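 active = inhibition above the screen-wide mean plus 3 SD, computed separately per campaign, cut at about 16% in these data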;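 also: 0% = DMSO wells and 100% = 60 µM geldanamycin wells; inhibitors lower the luminescence because luciferase stays unfolded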
* = called active by the depositor; / = no result shown.

SMILES	TROY signal inh	TRAIL sens C8	Platelet DG rel	PPC-1+TRAIL kill	TWEAK Fn14 block	HSP90 refold inh
CN1CCN(Cc2nc3ccccc3n2C)CC1	14.5	-18.6	3.8	-11.6	9.1	0.6
Cc1cc(OC(=O)CCCNC(=O)OC(C)(C)C)c2c3c(c(=O)oc2c1)CCC3	18.3	0.6	4.0	23.0	24.4	1.2
c1ccc(-c2[nH]c(-c3ccccc3)[n+](CC3CO3)c2-c2ccccc2)cc1 (stereo not given)	41.0	20.0	-21.0	18.1	80.4*	1.6
CCOC(=O)c1cccc(-[n+]2c(-c3ccccc3)cc(-c3ccccc3)cc2-c2ccccc2)c1	-3.2	57.6*	-1.4	/	24.0	/
CCOc1ccc(-n2c(-c3ccoc3)nc3ccccc3c2=O)cc1	2.1	-12.0	-4.2	1.9	6.8	-3.0
O=P(NC1CCCCC1)(Oc1ccccc1)Oc1ccccc1	-2.9	-5.4	/	/	26.1	/
CCOC(=O)c1ccc(-[n+]2c(-c3ccccc3)cc(-c3ccccc3)cc2-c2ccccc2)cc1	/	/	-3.8	/	/	/
O=C(Cc1ccccc1)N1CCN(Cc2ccccn2)CC1	-31.8	-4.5	-5.3	3.6	92.3*	-1.4
COC(=O)C1=C(c2cccc(OC)c2OC)C[C@@H]2CC[C@H]1N2C(=O)N1CCCC1	-24.1	7.6	-2.4	/	-13.4	/
N/C(=N\N=C/c1ccc(-c2ccc(O)c(C(=O)O)c2)o1)N[N+](=O)[O-]	7.2	-6.0	7.7	-20.0	8.1	-1.9
CC12CCC(O)CC1CCC1C2CCC2(C)C(C(=O)CO)CCC12 (stereo not given)	-2.7	-3.6	/	/	-127.2	/
Cc1ccc(-c2cc(-c3ccccc3)cc(-c3ccccc3)[n+]2-c2ccccc2)cc1	84.3*	90.6*	-0.1	/	103.8*	/
N#CC(C#N)=Cc1ccc(-c2ccccc2)o1	/	/	12.4	15.5	/	-2.3
O=C1/C(=C/c2ccccc2)C[C@@]2(O)[C@H]3Cc4ccc(O)c5c4[C@@]2(CCN3CC2CC2)C1O5 (stereo not given in full)	63.7*	-22.9	/	/	91.4*	/
Cc1ccc(NC(=O)c2ncn(CCCNCCN3CCOCC3)n2)cc1C	-0.6	7.4	/	/	70.4*	/
Cc1ccc(-c2cc(-c3ccc(C)cc3)[n+](-c3ccc(C(=O)[O-])cc3)c(-c3ccc(C)cc3)c2)cc1	-7.3	6.1	-4.3	/	0.8	/
N#CC(C#N)=Cc1ccc(-c2ccccc2F)o1	11.3	-0.8	/	29.1	70.1*	-4.0
CCOCCCNC(=O)C1c2cc(OC)c(OC)cc2C(=O)N2CCCCC12 (stereo not given)	28.4	6.1	5.9	7.8	-11.5	-1.9
c1cncc(CNCCN2CCNCC2)c1	8.4	4.9	/	/	-0.8	/
Cc1cccc(-n2c(O)c(/C=C/C=Nc3ccccc3)c(=O)[nH]c2=O)c1	-12.8	-2.7	-0.1	27.7	21.0	0.7
Cc1cc(OC(=O)CCNC(=O)OC(C)(C)C)c2c3c(c(=O)oc2c1)CCC3	36.6	6.4	-4.9	-1.6	62.9*	0.2
CC1(C)C2([N+](=O)[O-])CN3CC1([N+](=O)[O-])CN(C2)C3c1ccccn1 (stereo not given)	-10.2	17.7	-8.2	12.0	0.1	4.9
CCC(C)NC(=O)c1c(N)n(Cc2ccc3c(c2)OCO3)c2nc3ccccc3nc12 (stereo not given)	57.2*	-7.3	6.5	16.0	16.4	-0.7
CCOC(=O)[C@]12Cc3cc4ccccc4cc3[C@H]1N(Cc1ccccc1)C(=O)c1cc(OC)ccc12	40.9	64.2*	/	/	56.3*	/
NC1=C([N+](=O)[O-])C(c2ccc3c(c2)OCO3)c2c(c3ccccc3oc2=O)O1 (stereo not given)	/	/	-14.2	14.3	/	-0.9
SMILES	TROY signal inh	TRAIL sens C8	Platelet DG rel	PPC-1+TRAIL kill	TWEAK Fn14 block	HSP90 refold inh
CCC(=O)[C@@H](C)[C@@H](O)[C@H](C)C[C@@H](C)C1OC(=O)C[C@@]2(O)CC=C(C)C(O2)C(C)=CCCC[C@H](O[C@H]2C[C@@H](OC(N)=O)[C@H](O)[C@@H](C)O2)C=C[C@H](C)C[C@H]1C (stereo not given in full)	29.1	45.9	/	/	88.9*	/
Cc1cc(C)cc(NC2=NCCCS2)c1	-6.3	-1.2	-3.2	-18.5	-10.1	1.9
Cc1c(N=Nc2c(O)n(C)c(=O)n(C)c2=O)c(=O)n(-c2ccccc2)n1C	-15.4	-2.0	-6.8	5.9	-7.0	2.7
N=C1c2ccccc2CN1c1ccc(F)c([N+](=O)[O-])c1	-14.4	-17.7	0.7	-0.6	-20.5	3.0
CCOc1ccc(N2C(=O)/C(=C\c3cccs3)C(=O)NC2=S)cc1	/	/	-1.7	-2.2	/	0.8
CC1=CC(O)C(O)C2(C)C1CC1OC(=O)C(O)C3C(C)C(O)C4(O)OCC13C42 (stereo not given)	15.1	0.3	/	/	-3.3	/
C=CC12CN(C)C3C4COC(CC41)C1(C(=O)Nc4ccccc41)C32 (stereo not given)	4.2	-16.6	/	/	-29.8	/
Cc1ccc(OP2(=O)Nc3cc(C)c(C)cc3S2)cc1 (stereo not given)	40.5	-0.8	/	/	64.7*	/
O=c1[nH]cnc2nc(-c3ccc(N(CCCl)CCCl)cc3)[nH]c12	28.8	4.4	/	/	-10.0	/
COc1ccc(/C=N/N=C(/N)N[N+](=O)[O-])c(OC)c1	-17.5	-8.1	121.2*	5.1	-31.3	2.1
Cc1ccccc1C(O)(Cc1ccccc1)C1CN2CCC1CC2 (stereo not given)	-14.2	16.3	0.4	14.0	-14.4	-1.5
CC1CN=C(Nc2cccc3ccccc23)S1 (stereo not given)	53.1*	-9.3	-2.6	13.1	44.2	1.0
O=c1oc2ccccc2c(O)c1[C@H]1c2ccc(O)cc2Oc2c1c(=O)oc1ccccc21	65.1*	-11.4	-2.0	12.0	42.6	1.6
Cc1cccc(C)c1-n1nnnc1C(C1CC1)N1CCC2(CC1)C(=O)NCN2c1ccccc1 (stereo not given)	75.2*	19.1	/	/	36.5	/
CCOc1ccc(-n2c(O)c(C=Nc3ccc(N4CCOCC4)cc3)c(=O)[nH]c2=O)cc1	/	-4.9	-0.6	-4.9	90.6*	-1.9
Cc1ccccc1-n1c(C)nc2ccsc2c1=O	2.1	9.5	4.2	/	55.0*	/
CC(C)(C)c1cc(C=C(C#N)C#N)cc(C(C)(C)C)c1O	57.5*	31.7	/	/	72.8*	/
CCCCCc1nc2c(c(=O)c3ccccc3n2C)c(=O)n1C1CCCCCC1	88.9*	22.3	18.7	22.9	43.8	2.7
C[n+]1c(-c2ccccc2)cc(-c2ccc(Cl)cc2)cc1-c1ccccc1	20.8	12.5	4.5	24.4	17.7	3.8
